This is an account of results in PubChem BioAssay (NCATS).

Results filed as inconclusive are left out. Values without a mark were called inactive. Active and inactive are the calls of the source. The call rests on the fitted dose curve; in most records, active means well fitted curve in the direction sought with a large enough effect; inconclusive means small, poorly fitted or top-dose-only effect, or another doubt; inactive means no such curve, though single readings can be large; an effect the other way counts as inactive or inconclusive.

One assay has as its system TAB109. Description: qHTS profiling for inhibitors of Plasmodium falciparum proliferation (AID 504749). Further: nearly all actives have a fitted effect of over 60% in size. The conditions noted are these: P. falciparum in erythrocytes, SYBR Green DNA, 72 h; series mostly up to 28.7 µM. In outline: (§1)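 Each compound contacts P. falciparum-infected red blood cells for 72 h at 37 C; lysis buffer (Tris, EDTA, saponin, Triton X, SYBR Green I) is added and fluorescence measured next morning; values normalized to controls.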
For orientation: qHTS replaces the single test concentration by a dilution series.

Another assay relates to TAB113. The assay is described as above. The conditions noted are these: P. falciparum in erythrocytes, SYBR Green DNA, 72 h; series mostly up to 28.7 µM. Summed up: as §1
In the next assay the test system is TAB165. The description is as above. The conditions noted are these: P. falciparum in erythrocytes, SYBR Green DNA, 72 h; series mostly up to 28.7 µM. Summed up: as §1
The next assay relates to W2. The description is as above. The conditions noted are these: P. falciparum in erythrocytes, SYBR Green DNA, 72 h; series mostly up to 28.7 µM. In outline: as §1
The next assay concerns HEK293. Nature of the assay: Cytotoxic Profiling of Annotated Libraries Using Quantitative High-Throughput Screening (AID 1296008). Further: nearly all actives have a fitted effect of over 60% in size. On max response: on the % scale 0 is the no-effect control and ±100 the full control effect. The conditions noted are these: Five cell lines viability, CellTiter-Glo ATP luminescence, 48-72 h; max response: stronger effect = lower value. Summed up: (§2)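 Cells exposed to compounds for 48 or 72 hr at 37 degrees Celsius. Viability read as ATP-coupled luminescence with CellTiter-Glo after 10 min at room temperature.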

A further assay has as its system KB-3-1. The assay is described as above. The conditions noted are these: Five cell lines viability, CellTiter-Glo ATP luminescence, 48-72 h; max response: stronger effect = lower value. Summed up:
as §2
On the technique in general: Cellular ATP, detected with luciferase, serves as a proxy for viable cell number.

The test system of a further assay is MKL-2. Description: qHTS assay to identify novel small-molecules to repurpose for Merkel cell carcinoma treatment (AID 1296009). Further: nearly all actives have a fitted effect of over 60% in size. The conditions noted are these: MCC and control cell lines, CellTiter-Glo viability, 72 h; series mostly up to 46 µM. In outline:
(§3)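 Dose-response viability screen; 72 hr exposure at 37 degree celsius; CellTiter-Glo added, 10 min room temperature, luminescence read; RLUs scaled between no-cell and DMSO wells.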

In a further assay the test system is HaCat. Nature of the assay: Cytotoxic Profiling of Annotated Libraries Using Quantitative High-Throughput Screening (AID 1296008). Further: nearly all actives have a fitted effect of over 60% in size. On max response: on the % scale 0 is the no-effect control and ±100 the full control effect. The conditions noted are these: Five cell lines viability, CellTiter-Glo ATP luminescence, 48-72 h; max response: stronger effect = lower value. In outline:
as §2

The next assay relates to NIH3T3. The assay is described as above. The conditions noted are these: Five cell lines viability, CellTiter-Glo ATP luminescence, 48-72 h; max response: stronger effect = lower value. In outline:
as §2

Another assay has as its system MCC-13. Description: qHTS assay to identify novel small-molecules to repurpose for Merkel cell carcinoma treatment (AID 1296009). Further: nearly all actives have a fitted effect of over 60% in size. The conditions noted are these: MCC and control cell lines, CellTiter-Glo viability, 72 h; series mostly up to 46 µM. Summed up:
as §3

The next assay deals with MCC-26. Described as above. The conditions noted are these: MCC and control cell lines, CellTiter-Glo viability, 72 h; series mostly up to 46 µM. In outline:
as §3

For a further assay, the system named is MKL-1. The assay is described as above. The conditions noted are these: MCC and control cell lines, CellTiter-Glo viability, 72 h; series mostly up to 46 µM. In outline: as §3
Another assay relates to UISO. The description is as above. The conditions noted are these: MCC and control cell lines, CellTiter-Glo viability, 72 h; series mostly up to 46 µM. In outline:
as §3

The next assay deals with WaGa. The description is as above. The conditions noted are these: MCC and control cell lines, CellTiter-Glo viability, 72 h; series mostly up to 46 µM. Summed up: as §3
The test system of a further assay is C33A. Description: Primary qHTS to identify gynecologic anti-cancer compounds using libraries of approved drugs and bioactive compounds (AID 1345084). Further: nearly all actives have a fitted effect of over 55% in size. The conditions noted are these: Gynecologic cancer cell panel viability, ATPlite luminescence, 48 h; series mostly up to 57.5 µM. Summed up: (§4)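 48 h compound exposure at 37 C, 5% CO2; five-point qHTS. ATPlite luminescence readout of cell ATP.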

For a further assay, the system named is CAOV3. The description is as above. The conditions noted are these: Gynecologic cancer cell panel viability, ATPlite luminescence, 48 h; series mostly up to 57.5 µM. In outline: as §4
The test system of a further assay is HEK293T. Nature of the assay: qHTS assay to identify novel small-molecules to repurpose for Merkel cell carcinoma treatment (AID 1296009). Further: nearly all actives have a fitted effect of over 60% in size. The conditions noted are these: MCC and control cell lines, CellTiter-Glo viability, 72 h; at 44.8 µM (top of the series) unless noted. In outline:
as §3
Potency means the concentration at half of the fitted maximal effect.

As for `CCCCCCCCNC(C)C(O)c1ccc(SC(C)C)cc1` (stereo unspecified), the Potency with TAB109 is 1 µM (active); with TAB113, 0.355 µM (active); in the assay on TAB165, 0.794 µM (active); with W2, 0.169 µM (active); with HEK293 it was 13.3 µM (active); in the assay on MKL-2 it was 18.8 µM (active). In the assay with KB-3-1, the max response is 7.32%.
As to `Cc1ccc(S(=O)(=O)NC(=O)NC2CCCC2)cc1`, the Potency result in the assay on TAB109, with TAB113, in the assay on TAB165, in the assay with W2, in the assay with MCC-13 and in the assay with MCC-26 was “inactive” throughout. The Potency entry in the assay with MKL-1, in the assay with MKL-2, in the assay on UISO, in the assay on WaGa, in the assay with C33A and in the assay with CAOV3 was “inactive” each time. For the same molecule, the max response is -5.76% in the assay on HEK293, 2.64% in the assay with HaCat, 5.86% with KB-3-1 and 3.93% with NIH3T3.
For `C#C[C@]1(O)CC[C@H]2[C@@H]3CCC4=Cc5oncc5C[C@]4(C)[C@H]3CC[C@@]21C`, the Potency result in the assay with TAB109, in the assay with TAB113, in the assay with TAB165, with W2, in the assay with MCC-13 and in the assay on MCC-26 was “inactive” throughout. The Potency result with MKL-1, with MKL-2, in the assay on UISO, with WaGa and in the assay with C33A was “inactive” in each case. In addition, the Potency with HEK293 is 21.1 µM (active). In addition, the max response in the assay with KB-3-1 was -24%.
Regarding `CC(=O)OC[C@H]1O[C@@H](n2ncc(=O)[nH]c2=O)[C@H](OC(C)=O)[C@@H]1OC(C)=O`, the Potency result in the assay with TAB109, in the assay with TAB165, in the assay on W2, with MCC-13, with MCC-26 and in the assay on MKL-1 was “inactive” in each case. Further, the Potency entry in the assay on MKL-2, with UISO, in the assay on C33A and in the assay on CAOV3 was “inactive” each time. Also, in the assay with HEK293, the Potency is 0.944 µM (active). Moreover, the max response in the assay on HaCat is -1.52%.
On to `Cc1cc2c(OCC(CNC(C)(C)C)OC(=O)c3ccccc3)cccc2[nH]1` (stereo unspecified), for which the Potency entry in the assay with TAB113, in the assay with MCC-13, in the assay on MCC-26, in the assay with MKL-1, with MKL-2 and in the assay on UISO was “inactive” each time. For the same molecule, the Potency result in the assay with C33A and in the assay with CAOV3 was “inactive” in each case. The Potency with W2 was 2.13 µM (active). In addition, the result in the assay on HEK293 and with HEK293T was inactive. For the same molecule, the results for the max response in the assay on HaCat and in the assay with NIH3T3 were 1.54% and 2.07%, respectively.
For the molecule `O=C(Nc1ncc([N+](=O)[O-])s1)c1cccs1`, the Potency result in the assay with TAB109, in the assay on TAB113, in the assay on TAB165, with W2, in the assay on MCC-26 and in the assay with C33A was “inactive” each time. For the same molecule, the Potency in the assay with HEK293 is 15 µM (active); with WaGa, 26.6 µM (active). For the same molecule, the max response in the assay with HaCat was -23.3%.
For `CC(=O)NO`, the Potency entry with TAB109, with TAB113, in the assay on TAB165, in the assay with W2, in the assay on MCC-13 and in the assay on MCC-26 was “inactive” in each case. The Potency entry with MKL-1, in the assay on MKL-2, in the assay on UISO, with WaGa, in the assay with C33A and with CAOV3 was “inactive” throughout. Further, the max response with HEK293 is 1.75%; in the assay with HaCat, -61%; in the assay with KB-3-1 it was 15.6%; in the assay with NIH3T3, 2.47%.
As for `O[C@@H](c1cc(C(F)(F)F)nc2c(C(F)(F)F)cccc12)[C@H]1CCCCN1`, the Potency is 0.0158 µM (active) with TAB109; 0.01 µM (active) in the assay on TAB113; 0.0316 µM (active) in the assay with TAB165; 9.44 µM (active) with HEK293; 25.9 µM (active) in the assay on KB-3-1; 21.1 µM (active) in the assay on MKL-1. In addition, the Potency with MKL-2 is 2.99 µM (active); in the assay on UISO it was 23.7 µM (active); in the assay on C33A, 28.2 µM (active); with CAOV3, 20 µM (active).
